Assay results published in PubChem BioAssay (Tox21).
Inconclusive results are not listed. A call without a number means that no potency is given here. Values without a mark were called inactive. The source made the active and inactive calls. Calls come from the whole dose curve; as a rule, active = well fitted cell-killing curve with a large enough effect in the repeat runs; inconclusive = weak or mixed curves, or effect the other way; inactive = flat fitted curve, though single readings scatter.

Assay: Caspase-3/7 induction in HepG2 cells by small molecules, qHTS cell viability counter screen (AID 1346981); note: nearly all actives have a fitted effect of over 30% in size
Conditions: CellTiter-Fluor fluorescence, 17 h; series mostly up to 92.4 µM
From the text: U.S. Tox21 Program National Center for Advancing Translational Sciences [NCATS] NIH Chemical Genomics Center [NCGC] U.S. Environmental Protection Agency [EPA] National Institutes of Environmental Health Sciences [NIEHS] National Toxicology Program [NTP] U.S. Food and Drug Administration [FDA] Tox21 Assay Overview: Apoptosis is a process of programmed cell death and plays a central role in the development of multicellular organisms. It is a highly regulated process and induces cell death by activating caspases, which are the members of cysteine aspartic acid-specific protease (caspase) family. Caspases involved in apoptosis are classified by their mechanism of action as initiator caspases (caspase-2, -8, -9 and -10) and executioner caspases (caspase-3, -6, and -7). Inhibition of apoptosis results in number of cancers, autoimmune diseases, inflammatory diseases and viral infection. To identify small molecule compounds that induce apoptosis, a homogeneous, luminescent Caspase-Glo 3/7 assay was used. Wild type HepG2 cells were used to screen Tox21 libraries for identifying caspase-3/7 activity inducers. Also cytotoxicity of the compounds was tested in parallel by measuring the cell viability using CellTiter-Fluor assay system in the same wells.
Tox21 Assay Protocol Summary: HepG2 cells were dispensed at 2,000 per well in 5uL of culture medium into white solid bottom 1536-well plates (Corning Life Sciences, Corning, NY) using a Multidrop Combi (Thermo Scientific, Waltham, MA) dispenser. The assay plates were incubated at 37 C and 5% CO2 for 5hr, and then 23nL of compounds dissolved in DMSO and positive control were transferred using a Pintool station ([…], San Diego, CA). The assay plates were incubated at 37C and 5% CO2 for 17hr. For cytotoxicity read, after 16hr incubation at 37C, 1uL CellTiter-Fluor reagent (Promega Corporation, Madison, WI) was added to each well of the assay plates using Flying Reagent Dispenser (FRD, Aurora Discovery, San Diego, CA). After 1hr incubation at 37C and 5% CO2, the fluorescence signal was quantified using a ViewLux plate reader (PerkinElmer, Shelton, CT).
Potency is the fitted concentration of half-maximal effect.

SMILES	Potency	activity change, negative = cytotoxicity
Cc1cc(NC(=O)C2=C(O)c3ccccc3S(=O)(=O)N2C)no1	inactive	–
Nc1ccc2cc(S(=O)(=O)O)cc(O)c2c1	60.8 µM (active)	–
Cc1ccccc1OCC(O)CO (stereo not given)	inactive	–
C#CC(C)N(C)C(=O)Nc1ccc(Cl)cc1 (stereo not given)	inactive	–
FC(F)(F)c1ccccc1-n1ccnc1	inactive	–
Cc1ccsc1/C=C/C1=NCCCN1C	inactive	–
CC1COc2ccccc2N1 (stereo not given)	inactive	–
O=Cc1ccc(Cl)c(Cl)c1	inactive	–
Cc1cc(C(C)(C)C)c(O)c(C)c1CC1=NCCN1	inactive	–
CCOc1cc(NC(C)=O)ccc1C(=O)OC	inactive	–
C=C(C)C(=O)OCCNC(C)(C)C	inactive	–
COC(=O)CCc1ccc(OCC(O)CNC(C)C)cc1 (stereo not given)	inactive	–
COc1cc2c(cc1OC)[C@@H]1CC(=O)[C@@H](CC(C)C)CN1CC2	inactive	–
Cc1ccc(C=O)cc1C	inactive	–
OCCC(F)(F)C(F)(F)C(F)(F)C(F)(F)C(F)(F)C(F)(F)C(F)(F)C(F)(F)F	inactive	–
BrCCCCCBr	inactive	–
CCCOC(=O)C(C)O (stereo not given)	inactive	–
CCCCCCCCC1CCC(=O)O1 (stereo not given)	inactive	–
CN(CCOc1ccc(NS(C)(=O)=O)cc1)CCc1ccc(NS(C)(=O)=O)cc1	inactive	–
COc1ccc(Br)c(C)c1	inactive	–

SMILES	Potency	activity change, negative = cytotoxicity
N[C@@H](CCC(=O)N[C@@H](CS)C(=O)NCC(=O)O)C(=O)O	–	-0.0408% [at 19 µM]
COc1cc(C(=S)N2CCOCC2)cc(OC)c1OC	inactive	–
CCCCCCCCC(=O)Cl	inactive	–
CN1C(C)(C)CCCC1(C)C	inactive	–
Cc1cccc(C)c1OCC(C)N (stereo not given)	inactive	–
CC1(CO)CN(c2ccccc2)NC1=O (stereo not given)	inactive	–
CCCCCCCCSCC	inactive	–
CC/C=C\CC1=C(C)CCC1=O	inactive	–
CO[C@@H]1[C@@H](OC(N)=O)[C@@H](O)[C@H](Oc2ccc3c(O)c(NC(=O)c4ccc(O)c(CC=C(C)C)c4)c(=O)oc3c2C)OC1(C)C	inactive	–
c1ccc2nccnc2c1	inactive	–
O=C1O[C@@H]2[C@@H](O)[C@H](O)O[C@@H]2[C@H]1O	inactive	–
CCC(C=O)CC	inactive	–
N#Cc1ccc(C(=O)O)cc1	inactive	–
CC(C)(C)c1nnc(NS(=O)(=O)c2ccc(N)cc2)s1	inactive	–
O=C(Nc1ccc(Cl)c(Cl)c1)C1CC1	inactive	–
Cc1cccc2nccnc12	inactive	–
CC(=O)Nc1ccc(S(=O)(=O)Cl)cc1	inactive	–
COc1ccc2c(c1)C(=O)N(CCc1ccc(S(=O)(=O)NC(=O)NC3CCCCC3)cc1)C(=O)C2(C)C	inactive	–
CC(C)NCC(O)COc1ccc(COCCOC(C)C)cc1 (stereo not given)	inactive	–
CCCCCCOC(=O)CC	inactive	–
